This assay deals with Trichoderma virens ATCC 9645. Put plainly: growth yield (OD600) relative to untreated control; higher = less growth inhibition. To be noted: compound concentration: 100 uM. A digest of the protocol:
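Library compounds (100 μM final), with or without a co-applied biocide (200 ng ml^−1), were added to 100 μl aliquots of Trichoderma virens ATCC 9645 spores at 15,000 spores ml^−1 in potato dextrose broth. Cultures were grown at 30 °C in 96-well plates, and OD600 was measured at 40 h and 72 h. Each growth value is a mean of duplicate screens, expressed relative to the control with neither agent.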

Counter-ions that a name gives are not always drawn. ± gives the standard error. Out of some 1,300 compounds screened, about 75 (6%) showed an effect of 50% or more. The sample holds strong results, similar compounds and a random draw of the others, so the mix is not that of the screen.

In the supplement of paper PMC8007513 one finds growth yield data, which are given here for 32 molecules.

Turning to `CO[C@@H]1[C@@H](OC(N)=O)[C@@H](O)[C@H](Oc2ccc3c(O)c(NC(=O)c4ccc(O)c(CC=C(C)C)c4)c(=O)oc3c2C)OC1(C)C` [Novobiocin sodium salt], the growth yield (40 h) is 92 ± 1.8% and the growth yield (72 h) worked out at 115 ± 4.7%.
The matching figures for `CCCCCCCCCCCCCCCC[N+](C)(C)CCN(Cc1ccc(OC)cc1)c1ncccn1` [Thonzonium bromide]: 0% and 0%.
In the same order, the values of `COc1ccnc(C[S+]([O-])c2nc3cc(OC(F)F)ccc3[nH]2)c1OC` (centres undefined) [Pantoprazole sodium] are 88.2 ± 6.2% and 94 ± 3.8%.
In the same order, the values of `CC(C)[C@H](N)C(=O)OCCOCn1cnc2c(=O)nc(N)[nH]c21` [Valacyclovir hydrochloride] are 102% and 103%.
Regarding `C=C1C[C@H]2[C@@H]3C=C(C)C4=CC(=O)CC[C@]4(C)[C@H]3CC[C@]2(C)[C@@]1(OC(C)=O)C(C)=O` [Melengestrol acetate], the growth yield is 96.6 ± 1.6% (40 h) and 94.5 ± 2.4% (72 h).
The matching figures for `N[C@H]1CONC1=O` [(S)-(-)-Cycloserine]: 104 ± 3.3% and 96.8 ± 3%.
In the same order, the values of `CCCCCNC(=N)N/N=C/c1c[nH]c2ccc(OC)cc12` [Tegaserod maleate] are 5.24 ± 0.16% and 3.88 ± 0.52%.
The matching figures for `COc1ccc(C(=O)c2ccccc2)c(O)c1` [Oxybenzone]: 53.8 ± 4.3% and 62.9%.
As to `NC[C@@H]1O[C@H](O[C@H]2[C@@H](O)[C@H](O[C@@H]3[C@@H](O)[C@H](N)C[C@H](N)[C@H]3O[C@H]3O[C@H](CO)[C@@H](O)[C@H](O)[C@H]3N)O[C@@H]2CO)[C@H](N)[C@@H](O)[C@@H]1O` [Paromomycin sulfate], the growth yield is, setting by setting: (40 h) 102.6 ± 0.32%; (72 h) 96.59 ± 0.32%.
In the same order, the values of `Nc1nc(=O)c2c([nH]1)NC[C@@H](CNc1ccc(C(=O)N[C@@H](CCC(=O)O)C(=O)O)cc1)N2C=O` [Folinic acid calcium salt] are 99.8 ± 2.5% and 92 ± 4.1%.
In the same order, the values of `CCC(=O)OCC(=O)[C@@]1(OC(=O)CC)[C@H](C)C[C@H]2[C@H]3[C@H]([C@@H](O)C[C@@]21C)[C@@]1(C)C=CC(=O)C=C1C[C@H]3Cl` [Alclometasone dipropionate] are 101 ± 4% and 97.7 ± 1.7%.
The matching figures for `CN(C)CCCN1c2ccccc2Sc2ccccc21` [Promazine hydrochloride]: 91.33 ± 0.16% and 95.6%.
As for `CC(C)NCC(O)c1ccc2ccccc2c1` (stereo not drawn) [Pronethalol hydrochloride], the growth yield amounted to 98.6 ± 2.1% (40 h) and 99.3 ± 2% (72 h).
In the same order, the values of `C#C[C@]1(O)CC[C@H]2[C@@H]3[C@H](C)CC4=C(CCC(=O)C4)[C@H]3CC[C@@]21C` [Tibolone] are 88.31 ± 0.64% and 90.72 ± 0.1%.
Consider `OCCN1CCN(CCCN2c3ccccc3Sc3ccc(C(F)(F)F)cc32)CC1` [Fluphenazine dihydrochloride], for which the growth yield reads like this: (40 h) 44 ± 6.2%; (72 h) 90.3 ± 8.9%.
In the same order, the values of `CSc1ccc2c(c1)C(N1CCN(C)CC1)Cc1ccccc1S2` (centres undefined) [Methiothepin maleate] are 43.5 ± 3.5% and 75.4 ± 3.2%.
The matching figures for `CC(=O)Oc1cc(C(F)(F)F)ccc1C(=O)O` [Triflusal]: 94.5 ± 2.4% and 91.77 ± 0.32%.
The matching figures for `CN(C)CCCN1c2ccccc2Sc2ccc(Cl)cc21` [Chlorpromazine hydrochloride]: 68.8 ± 2.1% and 86.52 ± 0.32%.
On to `COc1cc2ncnc(Nc3ccc(F)c(Cl)c3)c2cc1OCCCN1CCOCC1` [Gefitinib], for which the growth yield runs as follows: (40 h) 7.47 ± 0.16%; (72 h) 6.29%.
The matching figures for `CC(C)(C)NC(=O)[C@H]1CC[C@H]2[C@@H]3CC[C@H]4NC(=O)C=C[C@]4(C)[C@H]3CC[C@]12C` [Finasteride]: 84 ± 5.9% and 81.1 ± 2%.
The matching figures for `CCOC1O[C@H]([C@@H](COCc2ccccc2)OCc2ccccc2)[C@H](OCc2ccccc2)[C@H]1O` (some centres undefined) [Tribenoside]: 90.2 ± 6% and 87.2 ± 6.2%.
In the same order, the values of `CCN(CC)CCNc1ccc(CO)c2sc3ccccc3c(=O)c12` [Hycanthone] are 118 ± 4.1% and 114.7 ± 0.63%.
In the case of `CNCC(O)c1ccc(OC(=O)C(C)(C)C)c(OC(=O)C(C)(C)C)c1` (centres undefined) [Dipivefrin hydrochloride], the growth yield reads like this: (40 h) 99.28 ± 0.79%; (72 h) 100.2 ± 0.94%.
In the same order, the values of `CC(=O)Nc1ccc(CC(=O)O)cc1` [Actarit] are 106 ± 5.4% and 102 ± 3.4%.
The matching figures for `CC(CN(C)C)C(C)(O)Cc1ccc(Cl)cc1` (centres undefined) [Clobutinol hydrochloride]: 105 ± 3.5% and 104 ± 2.5%.
In the same order, the values of `CCOC(=O)C1=C(C)NC(C)=C(C(=O)OC)C1c1cccc(Cl)c1Cl` (centres undefined) [Felodipine] are 92.8% and 94.2%.
Take `O=C(CCCN1CCC(O)(c2ccc(Br)cc2)CC1)c1ccc(F)cc1` [Bromperidol]: the growth yield runs as follows: (40 h) 104.4 ± 0.48%; (72 h) 105.4 ± 0.1%.
In the same order, the values of `Nc1nc2c(ncn2COCCO)c(=O)[nH]1` [Acyclovir] are 103.7 ± 0.48% and 101 ± 1.7%.
The matching figures for `CN1[C@@H]2CC[C@H]1C[C@@H](OC(=O)c1c[nH]c3ccccc13)C2` [Tropisetron hydrochloride]: 104 ± 10% and 104 ± 8.6%.
The matching figures for `CCCOc1ccccc1-c1nc2[nH]nnc2c(=O)[nH]1` [Zaprinast]: 99.1% and 106 ± 1.1%.
With `Clc1ccc(CCC(Cn2ccnc2)Sc2c(Cl)cccc2Cl)cc1` (centres undefined) [Butoconazole nitrate], the growth yield is, setting by setting: (40 h) 3.49%; (72 h) 2.31%.
The matching figures for `CCC(C)(C)c1ccc(CC(C)CN2C[C@@H](C)O[C@@H](C)C2)cc1` (some centres undefined) [Amorolfine hydrochloride]: 4.45 ± 0.32% and 2.94 ± 0.21%.
